Compound activity deposited in PubChem by National Center for Advancing Translational Sciences (NCATS).
Only some compounds are listed: those with a hit (about 19% of all), similar ones and a draw of the others.
TDP1 cell CPT = DT40-hTDP1 cell growth loss with CPT; actives 12% (n = 420,000); AID 686979; Potency, µM (highest dose often 46.2 µM), for inactives: at the top dose activity change, negative = growth inhibition, hits mostly inhibitors; chicken DT40 Tdp1-/-;hTDP1 cells + 20 nM CPT, ATP luminescence, 48 h; further: nearly all actives have a fitted effect of over 55% in size
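Chicken DT40 Tdp1-/- cells complemented with human TDP1, 400 cells/well, exposed to compounds plus 20 nM camptothecin for at least 48 h at 37 C; viability read as ATP content by CellTiter-Glo luminescence.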
HT1080-NT tox = kills 2HG-producing HT-1080-NT fibrosarcoma cells. HT-1080-NT fibrosarcoma viability, CellTiter-Glo ATP luminescence, 48 h. Potency, µM (doses to about 46.1 µM), inactives show at the highest dose activity, negative = less viability, actives largely listed as cytotoxic. actives 1.6% (n = 360,000);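 further: NT is the 2HG producing partner of a matched IDH1 knockdown line; 0% = DMSO-treated cells and -100% = media-only wells without cells; nearly all actives have a fitted effect of over 55% in size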
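750 cells/well, RPMI + 5% FBS; 2 h settle, compound pin-transfer, 48 h at 37 degrees C. CellTiter-Glo 10 min RT, luminescence. Normalized to DMSO and media-only wells.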
KB-V1 MDR tox = kills drug-selected multidrug resistant KB-V1 cells; actives 3.4% (n = 400,000); Potency, µM (highest dose often 46.1 µM), usual class: cytotoxic; AID 1347076; KB-V1 MDR cells viability, CellTiter-Glo, 72 h; further: nearly all actives have a fitted effect of over 60% in size
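Cytotoxicity via CellTiter-Glo luminescence after 72 h compound exposure at 37 degrees C. Cells: drug-selected KB-V1 line, DMEM phenol-red free plus 10% FBS. Compounds tested at multiple concentrations; normalized data fitted to concentration-effect curves.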
HT1080 IDH1KD tx = kills HT-1080 cells with IDH1 knockdown; HT-1080 IDH1 knockdown viability, ATP luminescence, 48 h; Potency, µM (top dose mostly 46.1 µM), inactives show top-dose activity, negative = toxicity, most hits filed as cytotoxic; actives 2% (n = 360,000);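 further: 0% = DMSO wells and -100% = cell-free medium wells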
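Cytotoxicity counter-line: IDH1KD HT-1080, 48 h, CellTiter-Glo. Curves classed by r2, magnitude and activity.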
KB-3-1 cytotox = KB-3-1 parental cell cytotoxicity; actives 1.4% (n = 400,000); Potency, µM (series often up to 46.1 µM), most hits filed as cytotoxic; AID 1347075; KB-3-1 viability, CellTiter-Glo ATP luminescence, 72 h; further: nearly all actives have a fitted effect of over 60% in size
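Parental KB-3-1 adenocarcinoma cells in phenol-red-free DMEM with 10% FBS were pin-treated with compounds at several concentrations, incubated 72 h at 37 °C, and viability read by CellTiter-Glo luminescence; concentration-effect curves were fitted after normalization.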
TDP1 cell noCPT = qHTS for Inhibitors of human tyrosyl-DNA phosphodiesterase 1 (TDP1): qHTS in cells in absence of CPT | actives 15% (n = 420,000) | Potency, µM (doses to about 46.2 µM), without a hit: at the highest dose activity change, negative = growth inhibition, most hits filed as inhibitors | AID 686978, 2013 | DT40 Tdp1-/- hTDP1 cells, no CPT, ATP luminescence, 48 h; further: nearly all actives have a fitted effect of over 55% in size
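Compound effects on proliferation are scored in DT40 Tdp1-/-;hTDP1 cells in the absence of CPT. ATP levels (CellTiter-Glo luminescence) are recorded after a ≥48 hr, 37 °C incubation.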
Starred values were filed as active, the others as inactive; i = inactive; ? = inconclusive; · = no result shown; [ ] = remark or other dose. The call rests on the fitted dose curve; in most records, active means well fitted curve in the direction sought with a large enough effect; inconclusive means small, poorly fitted or top-dose-only effect, or another doubt; inactive means no such curve, though single readings can be large; an effect the other way counts as inactive or inconclusive. Unless noted, on the % scale 0 is the no-effect control and ±100 the full control effect; potency means the concentration at half of the fitted maximal effect.

SMILES	TDP1 cell CPT	HT1080-NT tox	KB-V1 MDR tox	HT1080 IDH1KD tx	KB-3-1 cytotox	TDP1 cell noCPT
Cc1ccc(S(=O)(=O)N2CCN(c3cc(-c4cccs4)nc4ccccc34)CC2)cc1	-2%	·	i	·	i	-1%
COc1ccc(NC(=O)c2cc(C3CCCCN3C(=O)c3ccccc3)on2)c(C)c1 (stereo not drawn)	18µM*	-6%	i	-11%	i	9.2µM*
CC(=O)Nc1ccc([N+](=O)[O-])c(CS(=O)(=O)c2ccc(C)cc2)c1[N+](=O)[O-]	?	21%	i	26%	i	23µM*
CCOC(=O)CC(C)(C)/C(C)=N/Nc1ccc([N+](=O)[O-])cc1[N+](=O)[O-]	?	-3%	?	-15%	i	15µM*
COc1cccc(-c2nnc(SCC(=O)NC3CCCCC3)o2)c1	?	·	i	·	?	?
COCCNc1nc(SCC(=O)N2CCN(c3ccccc3)CC2)nc2ccccc12	?	1%	9.2µM*	-18%	i	?
CSCC[C@H](NC(=O)N1CCn2c1nc1ccccc12)C(=O)N1CCCCC1	-19%	7%	i	5%	i	-2%
CC1(C)C(=O)Nc2ccccc2N1C(=O)COC(=O)CNS(=O)(=O)c1ccc(F)c(F)c1F	-16%	0%	i	0%	i	-3%
COc1ccc(NC(=O)C2CCN(C3=NS(=O)(=O)C(c4ccc(C)c(C)c4)=C3C)CC2)cc1OC	12%	·	i	·	i	11%
CCN(CC)c1ccc(CNc2ccc3c(c2)ncn3C(C)(C)C)cc1	16µM*	-5%	i	-23%	i	?
CCOC(=O)N1CCN(C(=O)c2ccc3c(c2)N(Cc2ccc(F)cc2)CCS3)CC1	8.2µM*	-8%	?	-9%	?	9.2µM*
Cc1ccc(C(=O)C(OC(=O)CNC(=O)COc2ccccc2C)c2ccccc2)cc1 (stereo not drawn)	0%	·	i	·	i	-12%
CCOc1ccc(-c2c(C)nn3c(C)c(C(=O)NCCc4ccc(C)cc4)cnc23)cc1OCC	?	·	i	·	i	?
CC(C)C[C@H](NC(=O)c1nc[nH]c1C(=O)NC1CCN(C(=O)OC(C)(C)C)CC1)C(=O)OC(C)(C)C	?	?	i	?	?	18µM*
COc1ccc(C(=O)N2CCCC(c3cc(C(=O)Nc4ccccc4)no3)C2)cc1 (stereo not drawn)	-6%	4%	i	-7%	i	?
CCc1nc2c(OCC(=O)c3ccc(Cl)cc3Cl)cccn2c1N(C)C(=O)c1ccncc1	?	18%	i	0%	i	?
O=C1CCCC(=O)N1c1ccc(F)cc1	19%	10%	i	10%	i	1%
COc1ccc(CCN(C)C(=O)Cc2ccc(-c3ccccc3)cc2)cc1OC	18µM*	?	i	-28%	?	16µM*
O=C(CN1C(=O)c2cccc3cccc1c23)N1CCN(Cc2ccc3c(c2)OCO3)CC1	?	-11%	?	-6%[9.24 µM]	i	21µM*
Cc1ccc(F)cc1NS(=O)(=O)c1ccc(Cl)s1	-27%	-3%	i	-5%	i	?
COc1cc(CN2CCc3nnc(C(NS(C)(=O)=O)C(C)C)n3CC2)ccc1F (stereo not drawn)	13%	·	·	·	·	-7%
CCOC(=O)c1ccc2oc(=O)n(Cc3ccccc3)c2c1	-28%	·	i	·	i	-23%
COc1ccc(-c2nc(CN3CCC(C(=O)NC4CCCC4)CC3)c(C)o2)cc1OC	-5%	8%	i	8%	i	0%
CN(C)c1ncnc2c1ncn2[C@H]1CN(CCN2CCOCC2)C[C@@H](CO)O1	3%	?	i	9%	i	-7%
Cc1ccc(NC(=O)CSc2nnc(CNC(=O)C34CC5CC(CC(C5)C3)C4)n2-c2ccc(F)cc2)cc1	16µM*	?	i	?	i	?
SMILES	TDP1 cell CPT	HT1080-NT tox	KB-V1 MDR tox	HT1080 IDH1KD tx	KB-3-1 cytotox	TDP1 cell noCPT
COc1ccc(Cl)cc1-c1cc(C(=O)Nc2ccc(Br)cc2)[nH]n1	?	?	i	?	i	?
COc1ccc(CN2C(=O)C(C)Nc3ncnc(N4CCN(c5ccccc5)CC4)c32)cc1 (stereo not drawn)	?	-5%	i	-4%	i	?
COc1ccccc1NC(=O)c1sc2nc(N3CCOCC3)c3c(c2c1N)CC(C)(C)OC3	2%	·	i	·	i	5%
CCCCCC(=O)N1C[C@@H](O)[C@H](n2cc(COC(=O)c3ccccc3)nn2)C[C@@H]1c1ccccc1	?	-1%	i	-4%	i	?
CS(=O)(=O)N1N=C(c2ccco2)CC1c1ccc(Cl)cc1 (stereo not drawn)	-9%	-1%	16µM*	-7%	i	-19%
CCC(C(=O)NCCC1=CCCCC1)n1nc(C)c2c(C)n(-c3ccccc3)nc2c1=O (stereo not drawn)	?	-1%	?	-2%	i	26µM*
Cc1cccc(Cc2cnc(NC(=O)C3=NCCN3)s2)c1	-86%	?	?	-20%	?	23µM*
C[C@H](c1ccccc1)N1C[C@@H](COCc2ccccc2)Oc2cc(N3CC[C@@H](N(C)C)C3)ccc2S1(=O)=O	18µM*	?	i	?	i	?
Cc1ccc(O)c(NC(=O)c2nc3nc(C)cc(C(F)F)n3n2)c1	-7%	·	i	·	i	?
CCN1C(=NCCc2c[nH]c3ccccc23)N[C@@H](c2ccccc2)[C@H](C(=O)OC)[C@H]1C	9.2µM*	-6%	i	-1%	i	18µM*
O=C(N/N=C/c1ccc(Cl)cc1Cl)c1ccc2nc[nH]c2c1	?	-3%	i	1%	i	?
COc1ccc(S(=O)(=O)Nc2ccccc2C(=O)NCc2cccnc2)cc1	-7%	-22%	i	-12%	i	?
Cn1cccc1C(=O)N1CCC[C@@]2(CCN(c3ccccc3)C2)C1	?	·	·	·	·	26µM*
CNC(=O)COC(=O)c1ccccc1C(=O)c1ccc(Cl)c([N+](=O)[O-])c1	?	12µM*	?	23µM*	i	?
